# Experimental data from PubChem BioAssay (EPA / NIEHS).
# Records with an inconclusive call do not appear. Active and inactive are the calls of the source. How the source made its calls: active means hit-call score of the fitted dose curve at least 0.9, where 1 is the maximum; inconclusive means response in the unintended direction; inactive means score below 0.9.
# Experiment: TOX21_TRB_BLA_Agonist_Followup_viability: Viability Assessment in the Tox21 Thyroid Hormone Receptor beta Agonism Beta-lactamase (BLA) Follow-Up Assay (AID 2283956)
# Text: The GeneBLAzer TRb-UAS-bla HEK293T assay kit for human TRb (ThermoFisherScientific Catalog No. K1684) was used as a secondary assay for specificity (TRb-bla). This assay contained the ligand-binding domain (LBD) of the human TRb fused to the DNA-binding domain of GAL4 stably integrated in the GeneBLAzer UAS-bla HEK293Tcell line. The reporter gene, b-lactamase, is under the transcriptional control of a UAS that binds the GAL4 DNA-binding domain. A cell viability assay was run in parallel for these cells as well using the CellTiter-Glo viability assay kit.TOX21_TRB_BLA_Agonist_Followup_viability is a component of the TOX21_TRB_BLA_Agonist_Followup assay. This component measures cell viability using the CellTiter-Glo Luciferase-coupled ATP quantitation.The assay component endpoint TOX21_TRB_BLA_Agonist_Followup_viability was analyzed with bidirectional fitting relation to DMSO as the negative control and baseline of activity. Using a type of viability reporter, loss-of-signal activity can be used to understand changes in viability. To generalize the intended target to other relatable targets, this assay endpoint is annotated to cell cycle, where the subfamily is cytotoxicity.
# Cell Media Required: Growth (90% DMEM/F-12, 10% Fetal Bovine Calf Serum, 100U/ml Penicillin, 100 ug/ml Streptomycin), Assay (10ng/mL sodium selenite, 10 ug/mL humanapo-transferrin, 10 uM ethanolamine, 10 ug/mL insulin, 500 ug/mL bovine serum albumin (BSA))Assay Protocol: TRb-bla cells were dispensed at 3,000 cells/well in 5 uL of the assay medium containing phenol red-free DMEM with 2% charcoal-stripped FBS in 1,536-well black-wall/clear-bottom plates using an FRD. After 5-h incubation at 37C/5% CO2 for cell attachment to the well bottom, 23nL of follow-up compounds dissolved in DMSO, 11 concentrations in triplicate, and the positive control (T3; agonist format) were transferred to the assay plates using a Pintool station. The assay plates were incubated at 37C/5% CO2 for 18h. One microliter LiveBLAzer FRET-B/G CCF4-AM substrate was added to each well using an FRD. After 2-h incubation at room temperature, the fluorescence intensity was measured using an Envision plate reader. Data were expressed as the ratio of 460:530nm. The cytotoxicity of the compounds was measured in the same plates by adding 4 uL of CellTiter-Glo reagent to each well and incubating the plates at room temperature for 30 min. The luminescence intensity was measured using a ViewLux plate reader.For the luciferase reporter gene assay, 5 uL/well (agonist format) and 4 uL/well (antagonist format) ONE-Glo reagent (Promega Corporation) was added using an FRD and after 30-min incubation at room temperature, the luminescence intensity was measured using a ViewLux plate reader. Data were expressed as relative fluorescence units (cell viability assay) and relative luminescence units (luciferase reporter assay).
row,Compound,outcome
1,CNC(=O)ON=C(CSC)C(C)(C)C,inactive
2,C=C(NC(=O)C(=C)NC(=O)c1csc(C2=NC3c4csc(n4)C4NC(=O)c5csc(n5)C(C(C)(O)C(C)O)NC(=O)C5CSC(=N5)/C(=C/C)NC(=O)C(C(C)O)NC(=O)c5csc(n5)C3(CC2)NC(=O)C(C)NC(=O)C(=C)NC(=O)C(C)NC(=O)C(C(C)CC)NC2C=Cc3c(C(C)O)cc(nc3C2O)C(=O)OC4C)n1)C(N)=O (stereo not given),inactive
3,C[C@]12CC[C@H]3C(=CCc4cc(O)ccc43)[C@@H]1CCC2=O,inactive
4,Oc1ccccc1,inactive
5,O=C(c1ccccc1)c1ccc(O)cc1O,inactive
6,CCCCCCC(C)O (stereo not given),inactive
7,Nc1ccc(S(N)(=O)=O)cc1,inactive
8,CSCC[C@H](NC(=O)[C@H](Cc1ccc(OS(=O)(=O)O)cc1)NC(=O)[C@@H](N)CC(=O)O)C(=O)NCC(=O)N[C@@H](Cc1c[nH]c2ccccc12)C(=O)N[C@@H](CCSC)C(=O)N[C@@H](CC(=O)O)C(=O)N[C@@H](Cc1ccccc1)C(N)=O,inactive
9,CC(CCO)CCCC(C)(C)O (stereo not given),inactive
10,O=C(O)CCCCCCNC1c2ccccc2CCc2ccccc21,inactive
11,CCCCCCCCCCC,inactive
12,CC(=O)OCCC(C)CC(C)(C)C (stereo not given),inactive
13,COc1cc(C)c(/C=C/C(C)=C/C=C/C(C)=C/C(=O)O)c(C)c1C,inactive
14,Cc1cc(-n2c(=O)[nH]c(=O)n(C)c2=O)ccc1Oc1ccc(S(=O)(=O)C(F)(F)F)cc1,inactive
15,COC(=O)c1ccc(I)cc1S(=O)(=O)NC(=O)Nc1nc(C)nc(OC)n1,inactive
16,CCNc1nc(N)nc(Cl)n1,inactive
17,CC1=C(/C=C/C(C)=C\C=C\C(C)=C\C(=O)O)C(C)(C)CCC1,inactive
18,CC(C)CC(=O)O,inactive
19,CC(C)=CCC/C(C)=C\CO,inactive
20,O=C(O)Cc1cc(I)c(Oc2ccc(O)c(I)c2)c(I)c1,inactive

row,Compound,outcome
1,NCC(=O)CCC(=O)O,inactive
2,Nc1ccc(S(=O)(=O)Nc2nccs2)cc1,inactive
3,CC(C)CCCCCCCOC(=O)c1ccccc1C(=O)OCCCCCCCC(C)C,inactive
4,CC(C)(C)CC(C)(C)c1ccc(O)c(Cc2ccc(Cl)cc2Cl)c1,inactive
5,O=C(O)Cc1cc(I)c(Oc2cc(I)c(O)c(I)c2)c(I)c1,inactive
6,CC(C)(C)c1cc(C(C)(C)C)c(O)c(C(C)(C)C)c1,inactive
7,C[Si](C)O[Si](C)(C)O[Si](C)(C)O[Si](C)C,inactive
8,CC1=C(/C=C/C(C)=C/C=C/C(C)=C\C(=O)O)C(C)(C)CCC1,inactive
9,COc1ccc(OC)c([C@@H](O)[C@H](C)N)c1,inactive
10,O=c1[nH]cnc2c1ncn2[C@H]1CC[C@@H](CO)O1,inactive
11,CCCCCCC(O)CO (stereo not given),inactive
12,CCC(C)c1cc(C(C)(C)C)c(O)c(C(C)(C)C)c1 (stereo not given),inactive
13,Cc1cc(C)nc(NS(=O)(=O)c2ccc(N)cc2)n1,inactive
14,O=Cc1ccccc1S(=O)(=O)O,inactive
15,C=C(c1ccc(C(=O)O)cc1)c1cc2c(cc1C)C(C)(C)CCC2(C)C,inactive
16,N[C@@H](Cc1ccc(Oc2cc(I)c(O)c(I)c2)c(I)c1)C(=O)O,inactive
17,N[C@@H](Cc1cc(I)c(Oc2cc(I)c(O)c(I)c2)c(I)c1)C(=O)O,inactive
18,CCCN(CCC)C(=O)SCC,inactive
19,NC(CO)(CO)CO,inactive
20,CC(=O)Nc1ccc(C(=O)CCl)cc1,inactive
